Screening data (PubChem BioAssay)
HTT ATP protect = protects HTT-Q103 PC12 cells, measured by ATP. 230,000 compounds, 0.14% hits. PC12 HTT-Q103 induced, cytoprotection, ATP luminescence, 40 h. Potency, µM (doses to about 56.4 µM), most hits filed as activators; also: nearly all actives have a fitted effect of over 45% in size
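Readout: ATPlite luminescence (ATP level). Model: stable PC12, inducible Htt exon1 Q103-GFP. Inducer: tebufenozide, 100 nM final. Compounds: dose series. No G418 in medium.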
HPGD block = blocks human HPGD enzyme activity. Potency, µM, most hits filed as inhibitors. 150,000 compounds, 4.3% hits. AID 894. P15428. purified HPGD, NADH fluorescence kinetic, PGE2 substrate; active = well fitted inhibition curve with a large enough effect, not every such curve was filed as active; inconclusive = small, poorly fitted or top-dose-only effect, or another doubt; inactive = no such curve, though single readings can be large or run the other way
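20 nM HPGD preincubated 15 min at room temperature with compound in 50 mM Tris-HCl pH 8, 0.01% Tween 20. Started with 1 mM NAD+ and 30 uM prostaglandin E2; NADH fluorescence (360/450 nm) read 5 times over 30-s intervals, last minus first.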
PNC assembly inh = perinucleolar compartment assembly inhibition; PC3M PTB-GFP, PNC prevalence imaging, 16 h; hits give low values; activity change (PNC), negative = inhibition, % at 10 µM; 140,000 compounds, 3.1% hits; AID 2417;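 active = readout at or below -70, meaning at least 70% loss of cells showing the perinucleolar compartment, a nuclear body marking cancer cells; inconclusive = readout between -30 and a set limit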
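PC3M cells stably expressing PTB-GFP, 750–1000 cells/well, treated 16 h at 37 °C with compound (23 nl of library stock), in duplicate. After paraformaldehyde fixation and Hoechst stain, imaged at 20x; PNC prevalence scored by image analysis.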
CBFb-RUNX1 inh = blocks binding between human CBF-beta and RUNX1. AID 1477. AlphaScreen CBFb-His/RUNX1-biotin binding, biochemical. Potency, µM (series often up to 59.8 µM), usual class: inhibitors. Q01196+Q13951. 230,000 tested, under 10 active
Target sequence (Q01196 whole entry, looked up): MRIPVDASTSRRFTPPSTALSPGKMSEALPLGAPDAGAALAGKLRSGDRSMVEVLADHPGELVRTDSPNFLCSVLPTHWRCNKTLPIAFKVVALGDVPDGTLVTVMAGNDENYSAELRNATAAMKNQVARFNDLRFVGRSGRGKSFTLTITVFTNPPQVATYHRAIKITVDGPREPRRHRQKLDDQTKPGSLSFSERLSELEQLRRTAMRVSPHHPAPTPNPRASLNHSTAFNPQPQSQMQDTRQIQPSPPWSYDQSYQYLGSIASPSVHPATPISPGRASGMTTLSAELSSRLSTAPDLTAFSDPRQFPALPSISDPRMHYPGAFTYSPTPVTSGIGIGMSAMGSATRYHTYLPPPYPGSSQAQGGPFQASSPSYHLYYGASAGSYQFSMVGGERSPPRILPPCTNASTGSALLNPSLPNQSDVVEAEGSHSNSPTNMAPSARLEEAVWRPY
Target sequence (Q13951 whole entry, looked up): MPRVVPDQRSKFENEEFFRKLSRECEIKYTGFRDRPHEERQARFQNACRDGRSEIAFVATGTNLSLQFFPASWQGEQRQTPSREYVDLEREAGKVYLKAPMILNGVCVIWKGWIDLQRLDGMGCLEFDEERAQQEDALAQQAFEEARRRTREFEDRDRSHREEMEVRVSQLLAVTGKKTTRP
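AlphaScreen proximity signal reports loss of binding between His-tagged CBF-beta and biotin-labelled RUNX1, each at 30 nM. Proteins are pre-associated for 20 minutes, compounds added for 15 minutes, then beads for 90 minutes, all at ambient temperature.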
ALDH1A1 block = inhibitors of human aldehyde dehydrogenase 1A1; P00352; 220,000 compounds, 7.3% hits; Potency, µM (highest dose often 75.3 µM), hits mostly inhibitors; Purified ALDH1A1, NADH fluorescence, propionaldehyde substrate; active = well fitted inhibition curve with a large enough effect, not every such curve was filed as active; inconclusive = small, poorly fitted or top-dose-only effect, or another doubt; inactive = no such curve, though single readings can be large or run the other way
HttQ103 aggreg = reduces HttQ103-GFP aggregates in PC12 cells. PC12 HttQ103-GFP aggregates, Acumen cytometry, 40 h. Potency, µM (doses to about 46.1 µM), actives largely listed as inhibitors. 220,000 compounds, 1.1% hits. AID 1688; also: nearly all actives have a fitted effect of over 60% in size
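Ecdysone-promoter PC12 model expressing HTT exon 1 Q103 fused to GFP, induced by tebufenozide at 100 nM final. Compounds titrated; aggregates sized 1–25 µm scored on a 488 nm laser cytometer.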
Numbers stand for hits; i = inactive; ? = inconclusive; nt = no result shown; [ ] = dose if it differs, or a comment. This is a sample that favours compounds with a hit; in the whole collection about 11% have one here. Unless noted, calls follow the shape of the dose curve; as a rule, active = well fitted curve in the direction sought with a large enough effect; inconclusive = small, poorly fitted or top-dose-only effect, or another doubt; inactive = no such curve, though single readings can be large; an effect the other way counts as inactive or inconclusive.

SMILES | HTT ATP protect | HPGD block | PNC assembly inh | CBFb-RUNX1 inh | ALDH1A1 block | HttQ103 aggreg
Cc1ccc(-c2nn(C)c(=O)c3ccccc23)cc1CNC(=O)c1ccccc1 | i[10 µM] | nt | nt | i | i | i[9.22 µM]
CCC(C)c1ccccc1NC(=O)COC(=O)CCc1cc(OC)c(OC)c(OC)c1 (centres undefined) | i[10 µM] | i | i | i | i | i
COc1ccco1 | nt | nt | nt | i | nt | nt
CC1CCC2C(=O)N(c3ccc(C(=O)NCc4ccccc4)cc3)C(=O)C2C1 (centres undefined) | i[0.074 µM] | i | i | i | ? | i
O=S1(=O)C=C(Sc2nc3ccccc3s2)c2ccccc21 | 2µM | ? | ? | i | 14.1µM | 4.47µM
CC1CCc2c(sc3nc(C4CC4)nc(SCC(=O)NCc4ccco4)c23)C1 (centres undefined) | i[10 µM] | nt | nt | nt | nt | nt
CCc1nc2sc3c(c2c(=O)n1N)CC(C)(C)OC3 | nt | i | ? | i | i | i
COc1ccc(NC(=O)CN(C)Cc2c(F)cccc2Cl)cc1S(=O)(=O)N1CCCCC1 | nt | nt | nt | i | 28µM | i
CCCCN(C)C(=O)c1sc2ncn(CC)c(=O)c2c1C | i | 16µM | i | i | i | i
CCOCCCNS(=O)(=O)c1ccc2c(c1)OCCO2 | i[10 µM] | nt | i | i | i | i
COc1cccc(OCc2ccc(C(=O)NCC3CCCO3)cc2)c1 (centres undefined) | nt | 10µM | i | i | i | i
CC(C)(C)c1ccccc1OCCCCCn1ccnc1 | i | nt | nt | i | ? | ?
CC(=O)NCCNc1ncnc2ccc(-c3ccccc3C#N)cc12 | i | nt | nt | nt | ? | nt
COc1ccc2c(c1)[C@]1(C)CCC(=O)C[C@H]1CC2 | nt | i | nt | nt | 2.82µM | nt
CCCCCCCC(=O)NNC(=O)c1c(O)c2ccccc2n(CCC)c1=O | i[10 µM] | nt | nt | i | i | ?
CCOC(=O)CSc1ccc(S(=O)(=O)N(CC)CC)cc1[N+](=O)[O-] | i | nt | nt | i | i | i
CCCOCc1ccc(O)c2ncccc12 | i[10 µM] | nt | nt | ? | nt | i[9.22 µM]
COc1ccccc1CNC(=O)Cn1cccc1 | i | 16µM | ? | i | i | i
O=[N+]([O-])c1ccc(-c2nnc(-c3ccccc3)c(NCCCO)n2)cc1 | nt | i | -85.1 | i | ? | i
Cc1cc(=O)oc2c1c(C)nn2-c1ccc(Br)cc1 | i[10 µM] | nt | nt | i | ? | i[9.22 µM]
CC(C)(C)c1ccc(S(=O)(=O)CCc2ccccn2)cc1 | i | i | ? | i | 7.1µM | i[9.22 µM]
COC(=O)Cc1sc(-c2ccccn2)nc1-c1ccccc1 | 1µM | nt | nt | i | ? | i
CC(=O)c1c(N2CCN(c3cccc(Cl)c3)CC2)nc(=S)n(-c2ccccc2)c1C | i | i | ? | i | i | i
CCN1CCN(CCCOc2ccc(Cl)cc2Br)CC1 | nt | nt | nt | i | 12.6µM | nt
CCOc1cccc(C2NC(=S)NC(C)=C2C(=O)Nc2ccccc2)c1 (centres undefined) | i[10 µM] | i | i | i | 2.2µM | i
SMILES | HTT ATP protect | HPGD block | PNC assembly inh | CBFb-RUNX1 inh | ALDH1A1 block | HttQ103 aggreg
CC(=O)NC(=S)Nc1ccc(NC(=O)c2cccs2)cc1 | i[10 µM] | i | ? | i | i | ?
CCOC(=O)c1sc(NC(=O)CNC(=O)Cn2cnc3sc(C)c(C)c3c2=O)nc1C | i | i | i | i | i | i[9.22 µM]
Cc1nc(SCc2ccccc2)c([N+](=O)[O-])[nH]1 | nt | i | -107.3 | i | ? | i
Cc1nc(N2CCOCC2)c2nc(-c3ccccc3)n(CCCN3CCCCC3C)c2n1 (centres undefined) | i | ? | nt | i | ? | nt
Cc1ccc(NNC(=S)Nc2ccc(C(C)C)cc2)c(C)c1 | i[10 µM] | ? | i | i | 22µM | i
Cc1c(CN(C)C(=O)/C=C/c2ccc([N+](=O)[O-])cc2)cnn1C | i[10 µM] | i | ? | i | i | i
COCCn1c(N2CCN(c3ccccc3)CC2)nc2c1c(=O)n(C)c(=O)n2C | 2µM | nt | nt | i | i | i[9.22 µM]
CC(C)CC(c1nnnn1C1CCCC1)N1CCN(C(=O)c2ccco2)CC1 (centres undefined) | i[10 µM] | i | i | i | 8.9µM | i
CC(C)(C)C(=O)OCOP(=O)(OCOC(=O)C(C)(C)C)C(C)(Oc1ccc(O)cc1)P(=O)(OCOC(=O)C(C)(C)C)OCOC(=O)C(C)(C)C | i | i | nt | i | ? | nt
O=Cc1sc(N2CCOCC2)nc1-c1ccccc1 | i | nt | nt | i | 8.91µM | i
CCOC(=O)c1c(NC(=O)c2cc(-c3ccc(O)cc3)on2)sc(C(C)=O)c1C | nt | 17.8µM | i | i[2.36 µM] | 22.4µM | i
Cc1onc(-c2ccccc2)c1C(=O)Nc1nnc(-c2ccncc2)s1 | i | ? | i | i | ? | i
c1ccc2c(c1)Nc1cc3ccccc3cc1S2 | i[10 µM] | nt | nt | i | i | i[9.22 µM]
COC(=O)C(CC(=O)c1ccc(Br)cc1)n1ccnc1 (centres undefined) | i[10 µM] | 2.5µM | i | i | 0.45µM | ?
FC(F)Oc1ccc(NC(=S)NCc2ccccc2)cc1 | i[1.9 µM] | i | i | i | i | i
Cc1cc(C(=O)O)cc(S(=O)(=O)N2CCOCC2)c1C | i[10 µM] | i | -87 | i | i | i
COC(=O)c1c(C)oc2c1cc(NS(=O)(=O)c1cccs1)c1ccccc12 | i | i | i | i | 7.9µM | i
COC(=O)COc1ccc(NC(=O)C2CCCO2)cc1 (centres undefined) | i[0.074 µM] | 16µM | i | i | ? | i
CCOC(=O)/C(C(=O)Nc1ccc(Cl)cc1Cl)=C1/NC(C)(C)Cc2ccccc21 | i[10 µM] | i | i | i | 12.6µM | i
CCOc1cc(C)c(C(C)C)cc1S(=O)(=O)NCc1ccccn1 | i | i | -82 | i | 14µM | i
S=c1[nH]nc(-c2ccc3ccccc3n2)n1Cc1ccccc1 | nt | 11.2µM | i | i | i | i
CCCCCCCC[n+]1c(C)n(-c2ccccc2)c2ccc(NC(C)=O)cc21 | i | nt | nt | i | i | 10µM
N#C/C(=C1/CCCCCN1)c1nnc2n1CCCCC2 | i | i | i | i | i | i
Cc1ccc2[nH]c(=O)c(C(c3nnnn3C3CCCC3)N3CCCc4ccccc43)cc2c1 (centres undefined) | i[10 µM] | i | i | i | 14.1µM | 35.5µM
CC(/C=N/Nc1nc(C)cc(C)n1)=C\c1ccc(C(C)C)cc1 | nt | i | -113.8 | i | i | i
Cn1cccc1C(=O)N1CCC2(CCN(Cc3ccncc3)CC2)CC1 | i | i | nt | nt | i | nt
